LASV entry inh – blocks Lassa virus binding to or entry into cells. 300,000 tested, 1.2% active. Lassa virus pseudotype entry inhibition, cell reporter. Potency, µM (titrated, usually from 37.9 µM), for inactives: at the highest dose activity change, negative = inhibition, usual class: inhibitors; calls by dose curve; tested in HEK293 cells; note: potency is the fitted concentration of half-maximal effect; % is set by controls: 0 for no effect and ±100 for the full control effect; nearly all actives have a fitted effect of over 50% in size
VACV mCherry inh – vaccinia inhibition (mCherry reporter). Vaccinia virus mCherry reporter infection, fluorescence. Potency, µM (series often up to 36.5 µM), for the others: at the top dose activity change, negative = inhibition, most hits filed as inhibitors. 310,000 tested, 0.63% active. AID 720579; calls by dose curve; tested in A549 cells; note: potency is the fitted concentration of half-maximal effect; % is set by controls: 0 for no effect and ±100 for the full control effect; nearly all actives have a fitted effect of over 35% in size
Vaccinia Venus – vaccinia inhibition (Venus reporter); Vaccinia virus Venus reporter expression, fluorescence; Potency, µM (highest dose often 36.5 µM), for the others: at the highest dose activity change, negative = inhibition, most hits filed as inhibitors; 330,000 tested, 0.46% active; AID 720580; calls by dose curve; tested in A549 cells; note: potency is the fitted concentration of half-maximal effect; % is set by controls: 0 for no effect and ±100 for the full control effect; nearly all actives have a fitted effect of over 30% in size
Shiga inhibitor – Shiga toxin inhibition. AID 2315. Vero cells, Shiga toxin protein synthesis inhibition reporter. 290,000 tested, 9.2% active. inhibition, % at 38.7 µM; in the data active = inhibition mostly above about 28%, no sharp cut-off; inactive = mostly below about 43%; note: 0% is about no effect
CHX counter – counter-screen hit for Shiga toxin inhibitors, cycloheximide; cell reporter, cycloheximide protein synthesis inhibition counterscreen; max response, %; 300,000 tested, 12% active; AID 2314; in the data active = max response mostly above about 13%, no sharp cut-off; inactive = mostly below about 14%; note: read at 38.3 µM for the half of the compounds with a filed dose; 0% is about no effect
Marburg entry inh – inhibitors of Marburg virus binding or cell entry | Marburg virus pseudotyped entry inhibition, cell reporter | Potency, µM (titrated, usually from 37.8 µM), inactives show top-dose activity change, negative = inhibition, most hits filed as inhibitors | 300,000 tested, 1.8% active; calls by dose curve; tested in HEK293 cells; note: potency is the fitted concentration of half-maximal effect; % is set by controls: 0 for no effect and ±100 for the full control effect
* hit, by the source's call; [ ] = remark or other dose. The full list was thinned out, with hits kept by preference.

`Nc1nc2ccc(Br)cc2s1` gave VACV mCherry inh -18.0% and Vaccinia Venus -20.3%.
For O=C1Nc2ccc(C(=O)O)c(O)c2C1=O the results were LASV entry inh 8.8%[46.1 µM], VACV mCherry inh -10.7%, Vaccinia Venus 1.0% and Marburg entry inh -3.7%[46.1 µM].
`COc1ccc(CN(CC(=O)NC(C)C)C(=O)CCC(=O)Nc2nccs2)cc1` gave VACV mCherry inh 0.6%, Vaccinia Venus 3.4%, Shiga inhibitor -4.5, CHX counter -2.1 and Marburg entry inh 13.9%[46.1 µM].
For Cc1nnc(SCCN2C(=O)c3ccccc3C2=O)nc1C the results were VACV mCherry inh inactive and Vaccinia Venus -7.6%.
For O=C(Nc1nccs1)c1ccc(COc2ccccc2Cl)o1 the results were LASV entry inh inconclusive, VACV mCherry inh inconclusive, Vaccinia Venus -18.3%, Shiga inhibitor 80.6*, CHX counter 60.3* and Marburg entry inh -6.5%.
`CN1C(=O)C(=Cc2ccc(OCC(=O)Nc3ccccc3)cc2)C(=O)N(C)C1=O` gave LASV entry inh -11.4%, VACV mCherry inh -0.7%, Vaccinia Venus -4.3%, Shiga inhibitor 75.1*, CHX counter 49.7* and Marburg entry inh 2.6%.
`CN(C)c1ccc(/C=C(/NC(=O)c2ccccc2)C(=O)NCCCn2ccnc2)cc1` gave Shiga inhibitor 4.5 and CHX counter 10.8.
For COC(=O)C1=NN(C(=O)c2cccc(Cl)c2)C(O)(C(C)(C)C)C1 (centres undefined) the results were LASV entry inh 16.7%, VACV mCherry inh inactive, Vaccinia Venus -9.7%, Shiga inhibitor 91.9*, CHX counter 50.9* and Marburg entry inh 0.8%.
For CC(=O)Nc1ccc(S(=O)(=O)Nc2nc3ccccc3nc2N2CCc3ccccc3C2)cc1 the results were LASV entry inh inconclusive, VACV mCherry inh -0.3%, Vaccinia Venus -15.2%, Shiga inhibitor 103.0*, CHX counter 46.6* and Marburg entry inh 0.5%.
For CC(=O)NNc1nc2ccccc2s1 the results were LASV entry inh inconclusive, VACV mCherry inh -13.7%, Vaccinia Venus -3.2%, Shiga inhibitor 9.7, CHX counter 1.4 and Marburg entry inh 0.8%.
For CCN(CC)S(=O)(=O)c1cccc(C(=O)Nc2ccc3c(c2)OCO3)c1 the results were LASV entry inh -24.1%[46.1 µM], VACV mCherry inh -13.4%, Vaccinia Venus -10.5%, Shiga inhibitor 91.2*, CHX counter 34.8* and Marburg entry inh inconclusive.
COc1cccc(-n2nc3c(=O)n(Cc4ccccc4Cl)nc(C)c3c2C)c1 was read as LASV entry inh -3.3%, VACV mCherry inh inactive, Vaccinia Venus -0.9%, Shiga inhibitor 1.8, CHX counter -3.9 and Marburg entry inh 0.2%.
Screening Cc1ccc(/C=N\NC(=O)c2csnn2)cc1 returned LASV entry inh 11.1%, VACV mCherry inh -14.0%, Vaccinia Venus 0.9%, Shiga inhibitor 98.2*, CHX counter 30.0* and Marburg entry inh inconclusive.
`COc1cccc(/C=C/C(=O)N2CCN(c3ccccn3)CC2)c1` gave Shiga inhibitor 19.0 and CHX counter 18.6.
Screening COc1ccc(-n2cnc3sc4c(c3c2=O)CCCC4)cc1 returned LASV entry inh -12.3%[46.1 µM], VACV mCherry inh -14.9%, Vaccinia Venus -2.4%, Shiga inhibitor 71.5*, CHX counter 24.6 and Marburg entry inh 4.4%[46.1 µM].
Screening N#Cc1ccccc1NC(=O)Nc1cccs1 returned LASV entry inh 3.1%, Vaccinia Venus -16.2%, Shiga inhibitor -22.4, CHX counter -3.3 and Marburg entry inh -0.7%.
`CCOC(=O)N1N=C(c2ccc(OC)cc2)CC1(O)C(F)(F)F` (centres undefined) gave Shiga inhibitor 48.9* and CHX counter 42.5*.
Screening CCN1C(=NCc2cccc(Cl)c2)NC(c2cccc(C(F)(F)F)c2)C(C(=O)OC)=C1C (centres undefined) returned LASV entry inh -42.0%[14.3 µM] and Marburg entry inh -24.8%[14.2 µM].
Screening O=C(NCCc1ccccc1)c1cccc(Br)c1 returned Shiga inhibitor 78.9* and CHX counter 39.0*.
`CCOc1cc([N+](=O)[O-])cc2c1C(=O)Nc1ccccc1O2` gave VACV mCherry inh inactive, Vaccinia Venus 33.7%, Shiga inhibitor 30.3 and CHX counter 25.3*.
`Cc1ccc(-c2cc(C(=O)N/N=C/c3c(C)nn(C)c3C)c3ccccc3n2)cc1C` gave LASV entry inh inconclusive, VACV mCherry inh -14.6%, Vaccinia Venus inconclusive, Shiga inhibitor 48.6, CHX counter 19.0* and Marburg entry inh inconclusive.
CCCOC(=O)/C(C)=N\NC(=O)c1ccco1 was read as LASV entry inh inconclusive, VACV mCherry inh inactive, Vaccinia Venus -9.5%, Shiga inhibitor 154.4*, CHX counter 64.0* and Marburg entry inh inconclusive.
O=C(c1ccco1)N1CCCC(Nc2ccc3c(c2)OCCO3)C1 (centres undefined) was read as LASV entry inh -0.2%[46.1 µM], VACV mCherry inh inconclusive, Vaccinia Venus -17.6%, Shiga inhibitor 85.0*, CHX counter 43.2* and Marburg entry inh 5.0%[46.1 µM].
For CC1=C(Cl)C2=NS(=O)(=O)CCN2C=C1Cl the results were LASV entry inh 39.2%, VACV mCherry inh -7.3%, Vaccinia Venus -0.4%, Shiga inhibitor -10.6, CHX counter 0.4 and Marburg entry inh -3.0%[46.1 µM].
CCCS(=O)(=O)c1nnnn1-c1cccc(OC)c1 was read as LASV entry inh -23.0%[14.3 µM], VACV mCherry inh -19.6%, Vaccinia Venus -10.9%, Shiga inhibitor 2.0, CHX counter -1.2 and Marburg entry inh 25.9µM*.
Screening CCc1nc2cc(C(=O)N3CCC[C@H]3C(=O)OC)cc(NC(=O)c3ccccc3OC)c2n1C returned VACV mCherry inh inactive and Vaccinia Venus -26.1%.
For O=C(O)/C=C/c1coc2ccccc2c1=O the results were LASV entry inh 7.8%, Shiga inhibitor 12.4, CHX counter 33.4* and Marburg entry inh 0.9%.
Screening CS(=O)(=O)N1CCN(C(=O)Cc2ccc(Br)cc2)CC1 returned CHX counter 0.7.
For O=C1CSc2ccccc2N1Cc1ccc(F)cc1 the results were LASV entry inh -25.8%, Shiga inhibitor 22.7, CHX counter 30.9* and Marburg entry inh 4.0%.
Screening CCC(CC)C(=O)Nc1cccc(C(=O)Nc2ccc3c(c2)OCO3)c1 returned LASV entry inh -0.2%, VACV mCherry inh -17.7%, Vaccinia Venus -4.1%, Shiga inhibitor 79.8*, CHX counter 43.2* and Marburg entry inh 18.7%.
O=S(=O)(c1ccc2c(c1)OCCO2)N1CCN(S(=O)(=O)c2cc(F)c(Br)cc2F)CC1 was read as Shiga inhibitor -5.7 and CHX counter -9.1.

Screens as filed in PubChem BioAssay.
